Screening results from PubChem.
HCV inh – inhibitors of hepatitis C virus infection. Huh7.5.1 HCVcc-Cre infection, luciferase reporter, 44 h. Potency, µM (doses to about 41.8 µM), for the others: at the top dose activity change, negative = inhibition, hits mostly inhibitors. 3.4% of 340,000 active. AID 651820; note: potency is the fitted concentration of half-maximal effect; % is set by controls: 0 for no effect and ±100 for the full control effect
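Infectious HCVcc-Cre (~0.5 moi) was added to cells just after compound, with cells seeded 4 h earlier at 1,000 per well. Luciferase activity after 44 h culture reported infection; substrate was incubated 15 min at room temperature before reading.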
AMA1-RON2 inh – AMA1-RON2 (P. falciparum) interaction inhibition. AlphaScreen AMA1-biotinylated RON2 peptide binding. Potency, µM (titrated, usually from 58.2 µM), inactives show top-dose activity change, negative = inhibition, actives largely listed as inhibitors. 0.2% of 360,000 active;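 note: potency is the fitted concentration of half-maximal effect; 0% = vehicle wells and -100% = peptide control; nearly all actives have a fitted effect of over 45% in size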
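AMA1 (3D7) with his tag at 25 nM final met compounds first, then biotinylated RON2 peptide at 25 nM; detection used donor plus acceptor beads, 10 µg/mL apiece, read by AlphaScreen after 30 min at room temperature.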
Pf growth 48h – inhibits P. falciparum growth in the first generation, 48 h; P. falciparum luciferase growth in erythrocytes, 48 h; 5.9% of 310,000 active; AID 504832; Potency, µM (titrated, usually from 28.7 µM), for the others: top-dose activity change, negative = inhibition, actives largely listed as inhibitors; note: potency is the fitted concentration of half-maximal effect; % is set by controls: 0 for no effect and ±100 for the full control effect
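Erythrocytes infected with P. falciparum carrying an integrated firefly luciferase reporter (2% hematocrit, 0.1% parasitemia final) were exposed to compounds in RPMI 1640 with 0.5% Albumax at 37 C, 5% CO2. Growth inhibition was scored as reduced luminescence.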
Pf growth 96h – inhibits malaria parasite growth, 96 h. P. falciparum luciferase reporter growth, 96 h. Potency, µM (doses to about 28.7 µM), without a hit: at the top dose activity change, negative = inhibition, actives largely listed as inhibitors. 6.9% of 320,000 active; note: potency is the fitted concentration of half-maximal effect; % is set by controls: 0 for no effect and ±100 for the full control effect
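Plates of compound plus infected erythrocytes (2% hematocrit, 0.05% parasitemia final) incubate 96 hours, 37 C, 5% CO2. Detection reagent added; reduced luminescence from the parasites' luciferase reporter flags inhibition.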
Shiga inhibitor – blocks Shiga toxin action in Vero cells; Vero cells, Shiga toxin protein synthesis inhibition reporter; inhibition, % at 38.7 µM; 9.2% of 290,000 active; in the data active = inhibition mostly above about 28%, no sharp cut-off; inactive = mostly below about 43%; note: 0% is about no effect
Cycloheximide cs – counter-screen hit for Shiga toxin inhibitors, cycloheximide. max response, %. cell reporter, cycloheximide protein synthesis inhibition counterscreen. AID 2314. 12% of 300,000 active; in the data active = max response mostly above about 13%, no sharp cut-off; inactive = mostly below about 14%; note: read at 38.3 µM for the half of the compounds with a filed dose; 0% is about no effect
An asterisk follows results filed as active; [ ] = remark or other dose. In the library only some 21% were active in any assay of this set; here they are far more common. Unless noted, calls come from the whole dose curve; as a rule, active = well fitted curve in the direction sought with a large enough effect; inconclusive = small, poorly fitted or top-dose-only effect, or another doubt; inactive = no such curve, though single readings can be large; an effect the other way counts as inactive or inconclusive.

For CC(=O)Nc1ccc(C(=O)OCC(=O)N2CCN(C(=O)c3ccco3)CC2)cc1 the results were HCV inh 4%, AMA1-RON2 inh 4%, Pf growth 48h 40% and Pf growth 96h 1%.
For CC12CC3(C)CC(C)(C1)CC(C(=O)NC(=S)N1CCCC1)(C2)C3 the results were HCV inh 9%, AMA1-RON2 inh 43%, Pf growth 48h 6.6µM*, Pf growth 96h inconclusive, Shiga inhibitor 2 and Cycloheximide cs -5.
COC(=O)c1ccc(COC(=O)c2ccc(SC)cc2OC)cc1 was read as HCV inh -6%, AMA1-RON2 inh 25%, Pf growth 48h 49%, Pf growth 96h inconclusive, Shiga inhibitor 45* and Cycloheximide cs 21*.
For O=C(N/N=C/c1ccncc1)c1nc2ccccc2c(=O)[nH]1 the results were HCV inh 18%, AMA1-RON2 inh 91%, Pf growth 48h 51%, Pf growth 96h 57%, Shiga inhibitor 32 and Cycloheximide cs 17*.
`Cc1nnc(NCC=Cc2ccccc2)s1` gave AMA1-RON2 inh 4%.
Screening Cc1cccc(N2CCN(C(=O)c3ccc4ncsc4c3)CC2)c1C returned HCV inh inconclusive, AMA1-RON2 inh -18%, Pf growth 48h 26%, Shiga inhibitor 72* and Cycloheximide cs 30*.
`COc1ccc(CC(N)c2csc(NC(=O)Nc3ccccc3-c3ccccc3)n2)cc1` (stereo not given) gave AMA1-RON2 inh 70%.
For CSc1ccc(C(=O)C2CCCN(Cc3cc4ccccc4[nH]3)C2)cc1 (stereo not given) the results were HCV inh inconclusive, AMA1-RON2 inh 32µM*, Pf growth 48h inconclusive, Pf growth 96h -18%, Shiga inhibitor -2 and Cycloheximide cs -4.
CCOC(=O)C(C)Sc1cc(CS(=O)(=O)c2ccccc2)nc(-c2ccccc2)n1 (stereo not given) was read as HCV inh inconclusive, AMA1-RON2 inh 1%, Pf growth 48h 23%, Pf growth 96h 10µM*, Shiga inhibitor -7 and Cycloheximide cs -2.
Screening CCOC(=O)c1cc(-c2ccncc2)nc2c1c(C)nn2-c1ccccn1 returned HCV inh 7.9µM*, AMA1-RON2 inh 75%, Pf growth 48h 5.9µM*, Pf growth 96h 13µM*, Shiga inhibitor -11 and Cycloheximide cs 13.
`COc1ccc(C(=O)N/N=C/C(=O)c2ccccc2)cc1` gave HCV inh 17%, AMA1-RON2 inh 14%, Pf growth 48h 55%, Pf growth 96h 0%, Shiga inhibitor 49* and Cycloheximide cs 43*.
Screening O=C1c2ccc(-c3nc4ccccc4o3)cc2C(=O)N1Cc1ccccc1 returned HCV inh -11% and AMA1-RON2 inh -8%.
Cc1nn(CCCC(=O)NCCc2ccccc2)c(=O)c2nccn12 was read as HCV inh 19%, AMA1-RON2 inh 0%, Pf growth 48h 14%, Pf growth 96h 12%, Shiga inhibitor 15* and Cycloheximide cs 7.
`O=S(=O)(c1ccc(Oc2ncnc3scc(-c4ccccc4)c23)cc1)N1CCOCC1` gave HCV inh 10µM*, AMA1-RON2 inh -11%, Pf growth 48h inconclusive, Pf growth 96h -8%, Shiga inhibitor -9 and Cycloheximide cs -5.
For O=C1CCN(Cc2ccccc2)C(=S)N1 the results were HCV inh 1% and AMA1-RON2 inh -9%.
`CC(=O)OC(COC1C[C@@H]2CC[C@@]1(C)C2(C)C)C[N+]1(C)CCCCC1` (stereo not given in full) gave HCV inh 29%, AMA1-RON2 inh 5%, Pf growth 48h 3.3µM*, Pf growth 96h 2.9µM*, Shiga inhibitor 5 and Cycloheximide cs -2.
CC1(C)OC(=O)NC1c1ccccc1 (stereo not given) was read as AMA1-RON2 inh 3%.
`Cc1ccc(-c2nc(SC(C)C(=O)N3CCOCC3)n[nH]2)cc1` (stereo not given) gave HCV inh 15%, AMA1-RON2 inh -4%, Pf growth 48h -4%, Pf growth 96h inconclusive, Shiga inhibitor 3 and Cycloheximide cs 3.
CN(C)CCCNc1cc(O)c2ncccc2c1 was read as Pf growth 48h 4.1µM* and Pf growth 96h 4.7µM*.
`O=S(=O)(c1ccccc1)N1CCN(S(=O)(=O)c2ccc3c(c2)OCCO3)CC1` gave Shiga inhibitor -10 and Cycloheximide cs -3.
For c1ccc2[nH]c(CCCCc3nc4ccccc4[nH]3)nc2c1 the results were HCV inh -10%, AMA1-RON2 inh 18%, Pf growth 48h inconclusive, Pf growth 96h 23%, Shiga inhibitor 12 and Cycloheximide cs 4.
`COC(=O)C[C@H]1C[C@H]2c3cc(NC(=O)C4CCC4)ccc3O[C@H]2[C@H](CO)O1` gave AMA1-RON2 inh 2%.
FC(F)(F)c1ccccc1/C=N/Nc1ccccn1 was read as HCV inh -3%, AMA1-RON2 inh 13%, Pf growth 48h -23%, Pf growth 96h 29%, Shiga inhibitor 59* and Cycloheximide cs 25*.
Screening O=C(NC(=O)c1ccccc1)Nc1ccc(-c2cnco2)cc1 returned HCV inh -8%, AMA1-RON2 inh -5%, Pf growth 48h 76%, Pf growth 96h 84%, Shiga inhibitor 63* and Cycloheximide cs 32*.
For C=C(C)[C@H]1Cc2c(ccc3c2O[C@@H]2COc4cc(OC)c(OC)cc4[C@@H]2C3=O)O1 the results were Pf growth 48h inconclusive and Pf growth 96h 6.7µM*.
CCOc1ccc(NC(=S)N2CCN(S(C)(=O)=O)CC2)cc1 was read as AMA1-RON2 inh 12%, Pf growth 48h inconclusive, Pf growth 96h inconclusive, Shiga inhibitor -13 and Cycloheximide cs -2.
Cc1ccc(S(=O)(=O)Nc2cccc(C(=O)N3CCC(C(N)=O)CC3)c2)cc1 was read as HCV inh 9%, AMA1-RON2 inh 10%, Pf growth 48h -11% and Pf growth 96h -6%.
